Laboratory results taken from publication PMC5540273 (PLoS ONE, 2017).

Assays:
Details in all cases: concentration: 1 μM, replicates: in singlicate; n = 1
[1] = test system: T1, CTK
T1 construct: gene MATK

[2] = test system: DAPK1
[3] = test system: DAPK2
[4] = test system: DAPK3
[5] = test system: T2, DCAMKL1
T2 construct: gene DCLK1

[6] = test system: T3, DCAMKL2
T3 construct: gene DCLK2

[7] = test system: T4, DCAMKL3
T4 construct: gene DCLK3

[8] = test system: DDR1
[9] = test system: DDR2
[10] = test system: T5, DLK
T5 construct: gene MAP3K12

[11] = test system: T6, DMPK2
T6 construct: gene CDC42BPG

[12] = test system: DMPK
[13] = test system: T7, DRAK1
T7 construct: gene STK17A

[14] = test system: T8, DRAK2
T8 construct: gene STK17B

[15] = test system: DYRK1A
[16] = test system: DYRK1B
[17] = test system: DYRK2
[18] = test system: EGFR
[19] = test system: EIF2AK1
[20] = test system: EPHA1
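Further: KINOMEscan kinase panel screen.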

Structure (SMILES)	%Inh [1]	%Inh [2]	%Inh [3]	%Inh [4]	%Inh [5]	%Inh [6]	%Inh [7]	%Inh [8]	%Inh [9]	%Inh [10]	%Inh [11]	%Inh [12]	%Inh [13]	%Inh [14]	%Inh [15]	%Inh [16]	%Inh [17]	%Inh [18]	%Inh [19]	%Inh [20]
CC(C)c1cc(-c2ccc3c(N)n[nH]c3c2)nc(N)n1 [GSK2250882]	0%	9%	6%	25%	2%	0%	0%	0%	4%	21%	0%	1%	98.4%	0%	28%	0%	78%	17%	12%	2%
COC(=O)c1cccc(NC(=O)NC2CCN(c3ccnc(Nc4ccc(F)cc4)n3)C2)c1 (stereo not drawn) [GSK1379725]	0%	0%	0%	0%	0%	0%	12%	0%	0%	0%	0%	0%	0%	0%	18%	0%	0%	0%	0%	8%
FC(F)(F)c1ccccc1-c1cc(-c2c[nH]nc2-c2ccccn2)ccn1 [GW679396]	0%	0%	9%	23%	6%	0%	2%	68%	2%	32%	7%	16%	14%	2%	0%	13%	12%	0%	0%	0%
Fc1ccc(-c2nc[nH]c2-c2ccncc2)cc1 [SB-217360]	31%	0%	0%	8%	29%	0%	0%	9%	34%	0%	71%	0%	0%	0%	6%	0%	33%	31%	0%	0%
COc1ccc(Nc2nccc(-c3ccc(NC(=O)c4cc5cc(F)ccc5[nH]4)cc3)n2)cc1 [GSK1229496]	0%	55%	5%	1%	11%	0%	0%	63%	26%	36%	4%	0%	69%	19%	14%	0%	0%	14%	0%	0%
Nc1cccc(-c2ccc3c(N)n[nH]c3c2)n1 [GSK2192730]	0%	27%	2%	28%	0%	0%	0%	0%	0%	0%	0%	0%	68%	0%	25%	21%	52%	0%	0%	14%
CCc1ccc(-c2ccc3c(c2)-c2n[nH]cc2S(=O)(=O)N3C)cc1	0%	24%	7%	0%	34%	0%	13%	0%	9%	0%	0%	0%	0%	0%	0%	11%	0%	0%	0%	11%
CC(C)c1ccc(O)cc1Nc1ccnc2ccc(C(F)(F)F)cc12 [GW482059]	8%	5%	0%	0%	0%	0%	0%	18%	0%	17%	0%	0%	10%	0%	13%	16%	8%	37%	3%	6%
Nc1ncnc2occ(-c3ccc4c(c3)CCN4C(=O)Cc3cc(F)ccc3F)c12 [GSK2645446]	0%	0%	0%	0%	10%	0%	0%	0%	25%	8%	51%	7%	0%	0%	6%	0%	0%	18%	0%	11%
